Compound activity as filed in PubChem.
Bead autofluor: compound fluorescence in toxin protease inhibitor counterscreen | fluorescence intensity (test concentration not listed) | compound autofluorescence counterscreen, microsphere flow cytometry; hits give high values | 3.1% of 360,000 active; in the data active = fluorescence intensity above about 16000; inconclusive = no clear call, values can overlap the other calls
Anthrax LF prot: Bacillus anthracis LF protease inhibitors, primary screen, biochemical, multiplex microsphere, MLPCN library | multiplex microsphere protease cleavage assay | inhibition, % at 10 µM | 0.12% of 360,000 active; also: plate controls were buffer without enzyme for full effect and enzyme alone for no effect
BoNT A protease: BoNT/A light chain protease inhibitors, primary screen, biochemical, flow cytometry, MLPCN library. Botulinum neurotoxin type A light chain protease (Clostridium botulinum A str. ATCC 3502). multiplex microsphere protease substrate cleavage. inhibition, % at 10 µM. 0.17% of 360,000 active; also: plate controls were buffer without enzyme for full effect and enzyme alone for no effect
BoNT F protease: BoNT/F light chain protease inhibitors, primary screen, biochemical, flow cytometry, MLPCN library; AID 588497, 2011; 0.22% of 360,000 active; Botulinum neurotoxin type F light chain protease (Clostridium botulinum); Multiplex microsphere protease cleavage assay; inhibition, % at 10 µM; in the data active = inhibition above about 35%, passing the limit was not always enough; inconclusive = no clear call, values can overlap the other calls; also: plate controls were buffer without enzyme for full effect and enzyme alone for no effect
* hit, by the source's call; ? = inconclusive; ! = not active in a repeat. Rows were chosen to be rich in hits. Some 3.5% of all compounds tested hit in one or more screens of this group. Rule as the data show it, unless noted: active = inhibition above about 30%; inconclusive = no clear call, values can overlap the other calls; inactive = below that.

SMILES	Bead autofluor	Anthrax LF prot	BoNT A protease	BoNT F protease
COC(=O)CCC(=O)Nc1ccc(S(=O)(=O)Nc2cc(OC)nc(OC)n2)cc1	3679	-3	-2	-3
CCc1c(C)nc(N)n2c(SCC(=O)Nc3ccccc3OC)nnc12	23325*	0	-1	-1
CC1CN(c2nc3ccccc3nc2C(C#N)C(=O)OC2CCCCC2)CC(C)O1 (configuration not stated)	21164*	16	?	3
COc1ccc(CCn2c(Br)nc3c2c(=O)[nH]c(=O)n3C)cc1	17013*	3	-3	-3
O=C(CCNS(=O)(=O)c1ccc(Br)s1)NC1CCCC1	24053*	1	-2	-1
Brc1ccc(OCc2ccccc2)c(CNCc2ccncc2)c1	16749*	-9	-3	-15
COc1ccc(-c2cc(C(=O)Nc3cccc(C(C)=O)c3)no2)cc1	19306*	2	1	1
COc1ccc(C(=O)NC(=S)NCc2ccc(-c3nc4ccccc4o3)cc2)cc1OC	21219*	1	?	-5
Cc1ccc(N2CCC3CC2c2cc(-c4ccc(C(F)(F)F)cc4)ccc23)cc1 (configuration not stated)	3785	-4	-1	-8
O=C(NCc1ccccn1)[C@@H]1CCCN1C(=O)[C@@H]1CCCN1C(=O)c1cccc2ccccc12	4036	-2	0	-1
COc1ccc(C2C3=C(CC(C)(C)CC3=O)Oc3ncn(Cc4ccco4)c(=N)c32)cc1 (configuration not stated)	8601	4	26	36*
COC(=O)C1=C(C)NC(C)=C(C(=O)OC)C1/C=C/c1ccccc1	20052*	-2	-2	-4
Cn1c(NCCCN2CCOCC2)nc2c1c(=O)n(Cc1ccc(Cl)cc1Cl)c(=O)n2C	21423*	-8	2	0
O=C(CCCN1C(=O)c2ccccc2C1=O)Nc1ccc(S(=O)(=O)N2CCCCC2)cc1	11121	0	0	-14
CCCCNc1c2c(nc3c(-c4ccccc4)c(C)nn13)CCC2	20079*	-7	2	2
CCOC(=O)C1=C[C@@H](C(C)(C)C)N(S(=O)(=O)c2ccc(C)cc2)[C@H]1c1cccc(Cl)c1	6239	0	0	-4
Cc1oc2c(c(C)cc3oc(=O)c(CC(=O)N[C@@H](C)C(=O)O)c(C)c32)c1C	3536	2	4	26
Nc1c(-c2ccc(Cl)cc2)cnc2ncnn12	23393*	-1	1	0
CC1CCCCC1NC(=O)c1cc(Cl)nc2ccccc12 (configuration not stated)	4580	3	1	2
O=C(O)c1ccc(-c2ccccc2)[nH]1	22282*	-4	2	0
CCN(CC)C(=O)c1cccc(-c2ccc(OC)cc2)c1	21818*	-1	1	0
O=C1c2ccccc2C(c2nc3ccccc3[nH]2)N1c1ccccn1 (configuration not stated)	4261	1	1	10
Cc1ccc2[nH]c(=O)c(CN(CC3CCCO3)S(=O)(=O)c3c(C)ccc4nsnc34)cc2c1 (configuration not stated)	19816*	-6	?	4
CCOc1cc(NC(=O)c2ccco2)c(OCC)cc1NC(=O)CCC(=O)NCc1cccnc1	19666*	-3	2	0
COc1ccc(OCCSc2nnc(CCNC(=O)c3ccc(Cl)c(Cl)c3)n2C)cc1	20984*	-11	3	1
SMILES	Bead autofluor	Anthrax LF prot	BoNT A protease	BoNT F protease
CC(COC(=O)c1ccccc1)(COC(=O)c1ccccc1)/[N+]([O-])=C/c1ccccc1	2282	2	0	2
Cc1ccc(-c2nn(CC(=O)NCC3CCCO3)c(=O)c3ccccc23)cc1 (configuration not stated)	23922*	-3	-3	-9
CC(=O)NC(c1ccccc1)c1nc(-c2cc(F)cc(F)c2)cs1 (configuration not stated)	2883	-4	0	1
COc1ccc(C(=O)NC(=S)N(Cc2ccccc2)Cc2ccccc2)cc1	16570*	-6	0	-2
Cc1ccc(S(=O)(=O)c2c(N)n(NC(=O)C3CC3)c3nc4ccccc4nc23)cc1	16643*	-4	0	1
c1ccc2[nH]c(CSc3nccs3)nc2c1	?	?	2	3
CCc1cc(C(=O)OC)c(NC(=O)CC2NCCNC2=O)s1 (configuration not stated)	21532*	0	?	0
COc1cc(C(=O)OC2CSCC2NC(=O)c2ccccc2)cc(OC)c1OC (configuration not stated)	2660	-1	0	1
COc1cc(Cl)c(CNC[C@H]2O[C@@H](n3cnc4c(=O)[nH]c(N)nc43)[C@H](O)[C@@H]2O)c(Cl)c1O	5492	0	-1	-4
CCn1c(CN2CCN(C(=O)c3ccco3)CC2)nc2c1c(=O)n(C)c(=O)n2C	21356*	1	?	5
COc1cc([N+](=O)[O-])cc(CN2CCCCC2)c1O	16919*	-4	?	-4
COc1ccc(CNC(=O)C2(C)Cc3c(-c4cccc(NC(C)=O)c4)ccnc3O2)cc1OC (configuration not stated)	3836	-3	0	-2
CNC(=O)C(C#N)(Cc1cc(C(C)=O)ccc1OC)Cc1cc(C(C)=O)ccc1OC	4206	-2	0	4
CC1(C(=O)Nc2cccc3cccnc23)CCN1C(=O)Cc1ccc(Cl)cc1Cl (configuration not stated)	3708	-8	1	6
Cc1oc(-c2ccccc2F)nc1CN1CCC(C(=O)NCc2ccco2)CC1	19776*	2	?	1
CN(c1ccc(F)cc1)S(=O)(=O)c1ccc(Cl)c(C(=O)NCC2(N3CCOCC3)CCCCC2)c1	3516	-11	0	-10
O=C(NCCc1ccccc1)Nc1nnc([C@@H]2C[C@H](O)[C@@H](CO)O2)s1	3515	-3	0	-1
Cc1cccc2[nH]c3c(N4CCN(C(=O)c5ccco5)CC4)ncnc3c12	24618*	-3	-3	-8
Cc1ccc(NC(=O)N2CCCC2C(=O)NCCC2=CCCCC2)cc1 (configuration not stated)	18611*	-10	?	6
Cc1ccc(/C(O)=C2\C(=O)C(=O)N(CCN(C)C)C2c2ccccc2F)cc1 (configuration not stated)	20048*	-6	?	0
NC(=Nc1ccc(Cl)cc1)c1ccccc1	4174	-2	-1	-1
CC(=O)Nc1ccc(S(=O)(=O)NCCc2ccc(F)cc2)cc1	19405*	-4	0	-4
O=C1CCN(C(=O)Nc2cccc(Cl)c2)N1	22772*	-3	-1	-2
CC(NC(=O)Nc1ccc(Cl)cc1)C1CCCO1 (configuration not stated)	2068	0	0	-3
CN(Cc1ccccc1)C(=O)c1cc(-c2ccc(Br)cc2)on1	23868*	-3	-1	-2
O=S(=O)(c1ccc(NC(=S)N/N=C/c2c3ccccc3cc3ccccc23)cc1)N1CCOCC1	3214	14	33*	2
C/C(=N\Nc1cc(Cl)nc(C)n1)c1ccc(C)cc1	22065*	-4	-6	-8
COc1ccc(NC(=O)c2cc(C3CCCCN3S(=O)(=O)c3c(C)noc3C)on2)c(C)c1 (configuration not stated)	3811	1	0	-4
O=C(CSCC(=O)N1CCN(c2ccccc2)CC1)Nc1nc(-c2ccc(Cl)s2)cs1	5884	4	0	4
